From PubChem
HER2 expr 66K: lowers expression of human Her2 kinase; SKBR-3 HER2 protein level, AlphaScreen, 18-24 h; stronger effect = lower value; P04626; HER2 level % of control, % at 10 µM; actives 0.69% (n = 65,000);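 active = HER2 level under 5% of the carrier-only control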;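 also: 100% = DMSO carrier and 0% = 500 nM PU-H71 HSP90 inhibitor; lower value means stronger loss of Her2 protein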
SKBR3 24h inh: SK-BR-3 proliferation inhibitors; actives 0.47% (n = 41,000); SK-BR-3 viability, CellTiter-Glo ATP luminescence, 24 h; stronger effect = lower value; viability, % at 10 µM;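 active = viability at or below the median of all test compounds minus 3 SD, in both replicates if run twice, cut at about 45% in these data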;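 also: 100% = median untreated cell wells and 0% = median positive control drug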
Jurkat tox 60K: reduces viability or proliferation of Jurkat cells | Jurkat E6.1 viability, ATP luminescence, 48 h | inhibition, % at 4 µM | actives 1.2% (n = 56,000) | AID 463;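 active = inhibition above the mean inhibition of all tested compounds plus 3 SD, cut at about 28% in these data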
Numbers without * were called inactive; ? = inconclusive; / = not tested or not shown. Shown are actives, neighbours in structure and some others; about 2% of the full set was active somewhere.

SMILES	HER2 expr 66K	SKBR3 24h inh	Jurkat tox 60K
O=C(Nc1nc(-c2ccccn2)cs1)c1ccc(Cl)s1	74	/	48*
Cn1c(=O)c2c(SCc3ccccc3)nc(-c3ccco3)nc2n(C)c1=O	63	/	4
O=c1cc(Nc2ccc3c(c2)OCCO3)[nH]c(=O)n1C1CCCCC1	71	86	59*
Cc1ccc(S(=O)(=O)NCCSc2nnnn2-c2cc(C)ccc2C)cc1	102	96	2
COc1ccc(CCNc2c(C)c(C)nc3ncnn23)cc1	84	87	92*
CCCNc1nc2c(c(=O)n(C)c(=O)n2C)n1CCc1ccccc1	88	69	24
O=S(=O)(Nc1nc(CN2CCOCC2)nc2sc3c(c12)CCCC3)c1cc(F)ccc1F	103	/	-5
CCOc1cc(S(=O)(=O)NCCc2ccccc2C)c(OCC)cc1-n1cnnn1	81	84	-3
CCOP(=O)(c1ccccc1)C1(C#N)CCCC1 (configuration not stated)	101	85	/
CCN(CC)c1ccc(NC(=O)COc2ccc(C)cc2)cc1	95	96	-6
O=C(c1ccc(-n2cnnn2)cc1)N1CCOCC1	91	100	/
Cc1ccc2nc3c(cc(C#N)c(=O)n3CC3CCCO3)c(=O)n2c1 (configuration not stated)	106	109	-7
Cc1cccc(-n2ncc3c(NCc4ccccn4)ncnc32)c1	104	/	-2
N#Cc1nc(N2CCCCC2)nc(N2CCOCC2)n1	/	88	42*
CCOc1ccccc1NC(=O)C1=C(C)NC(=O)NC1c1cccc(OC)c1OC (configuration not stated)	93	23*	1
C=C(C)COc1ccc(-c2nc(N)ncc2-c2ccc(OC)cc2)c(O)c1	100	107	1
CCn1cc(C(=O)OCC(=O)NCc2ccc3c(c2)OCO3)c(=O)c2ccc(C)nc21	88	/	-5
COC(=O)c1c(NC(=O)CSc2n[nH]c(N)n2)sc(C)c1C	83	/	0
Nc1ccc2c(c1)N1CCN=C1S2	86	101	/
Cc1cc(C)n(C(=O)CNC(=O)COc2ccccc2)n1	110	83	-6
O=C1CC(N2CCC(O)(c3ccc(Cl)cc3)CC2)C(=O)N1Cc1ccc(N2CCCC2=O)cc1 (configuration not stated)	97	93	1
O=C(CS(=O)(=O)Cc1ccccc1)N1CCN(c2cccc(C(F)(F)F)c2)CC1	120	94	1
CN1CCN(C(c2cccnc2)c2ccc3cccnc3c2O)CC1 (configuration not stated)	77	/	2
CN(C)c1nc(SCCOC(=O)Nc2ccccc2)nc(N(C)C)n1	114	57	4
O=S(=O)(NCCc1ccncc1)c1ccc(S(=O)(=O)N2CCCCCC2)cc1	111	87	-3
SMILES	HER2 expr 66K	SKBR3 24h inh	Jurkat tox 60K
CC(=O)C1C(c2ccccc2Cl)NC(=O)NC1(O)C(F)(F)F (configuration not stated)	84	/	2
COc1ccc(S(=O)(=O)C(C#N)c2nc3ccccc3nc2N2CCC(C)CC2)cc1 (configuration not stated)	69	88	/
COc1ccccc1N1CCN(Cc2cc(Br)c(O)c3ncccc23)CC1	31	/	61*
CCc1nnc(NC(=O)CSc2nc3cccnc3n2C2CCCCC2)s1	73	85	29*
CCc1nnc(NC(=O)c2ccc(S(=O)(=O)N(CC)Cc3ccccc3)cc2)o1	79	53	98*
CCOc1ccccc1N(CC(=O)N1CCOCC1)S(=O)(=O)c1ccccc1	-21*	91	2
CCc1nnc(NC=C2C(=O)OC(C)(C)OC2=O)s1	109	97	5
CCCCOc1ccc(Cl)cc1CSc1nnc(CC)n1N	136	103	14
Cc1ccc(OCCN2CCN(C(=O)CCC(=O)Nc3nnc(C(C)C)s3)CC2)cc1	75	84	55*
Cc1cccc(-n2ncc3c(NCc4ccccc4)ncnc32)c1	42	/	83*
O=C(CSc1nnc(NC(=O)C2CCC2)s1)Nc1ccc(N2CCOCC2)cc1	85	/	-6
Cc1ccc(Nc2nc(C(=O)NCc3ccco3)cs2)cc1	82	71	10
Cc1ccccc1N1C(=O)N(c2cccc(C(F)(F)F)c2)C2CS(=O)(=O)CC21 (configuration not stated)	76	92	1
CCOC(=O)c1nc(S(C)(=O)=O)ncc1N1CCOCC1	62	/	-6
COCCOC(=O)C1=C(C)N=C2SCCC(=O)N2C1c1cc(Br)ccc1OC (configuration not stated)	89	86	-3
C=C(C)COc1ccc(-c2[nH]ncc2Oc2cccc(OC)c2)c(O)c1	52	87	-9
c1ccc(CC2CCN(C(c3cccs3)c3nnnn3C3CCCC3)CC2)cc1 (configuration not stated)	95	108	10
Cc1ccc(Cl)cc1N1CCN(Cc2nc3c(c(=O)[nH]c(=O)n3C)n2CCc2ccccc2)CC1	45	/	3
Cc1cccc2nc(C(F)(F)F)nc(=O)n12	117	/	13
CCN(CC)c1ccc(-c2nn3c(-c4n[nH]c5c4CCC5)nnc3s2)cc1	-29*	?	97*
Cc1cc(C)nc(-n2nc(C)c(Sc3ccc(F)cc3)c2N)n1	65	76	5
Cc1cc(/C=N/n2cnnc2)c(C)n1-c1cccc(Cl)c1	133	117	-5
O=C(c1ccccc1-c1ccccc1)N1CCN(c2ccccn2)CC1	106	88	84*
CCn1c(SCCC(=O)Nc2ccccc2)nnc1-c1ccc(OC)cc1	82	95	-4
O=C1c2ccccc2-c2ncnc3cccc1c23	112	114	-6
SMILES	HER2 expr 66K	SKBR3 24h inh	Jurkat tox 60K
CCOC(=O)C1C(c2ccccc2Cl)NC(=O)N(C)C1(O)C(F)(F)F (configuration not stated)	-28*	84	-2
CSc1cccc(NC(=O)CN(C)S(=O)(=O)c2ccc(C)cc2)c1	102	83	/
CCN(CC)CC(=O)Nc1cc(C)c2c(=O)oc3ccccc3c2n1	79	/	-4
O=C(NCc1cccnc1)c1noc2c1CCCC2	96	98	6
O=S1(=O)C=C(Sc2nc3ccccc3s2)c2ccccc21	-18*	22*	102*
O=C(Cc1ccccc1)Nc1ccc2oc(-c3cccnc3)nc2c1	108	82	4
CN1CC(=O)NC1=NC(=O)c1ccc(Cl)c(S(=O)(=O)N2CCCCCC2)c1	63	/	2
Cc1cc(/C=N/n2cnnc2)c(C)n1-c1ccc(OCc2ccc(F)cc2)cc1	93	97	45*
CCOC(=O)c1ccc(NCc2ccc(N(C)C)cc2)cc1	86	86	0
CC(=O)CC1OC(=O)C(Br)=C1NCc1ccccc1 (configuration not stated)	25	145	49*
CCOC(=O)N1CCN(CCC(=O)c2ccc(Cl)cc2)CC1	-6.8*	/	-3
Cc1nc2nc(-c3cccnc3)nn2c(C)c1Cl	78	89	-4
CN(Cc1ccccc1)S(=O)(=O)c1ccc(C(=O)Nc2nnc(C3CC3)o2)cc1	51	78	100*
CCOc1ccccc1C(=O)N1CCN(c2cccc(Cl)c2)CC1	48	95	98*
Cc1cc(NC(=O)CN2CCc3ccccc3C2)nc2c1c(=O)oc1ccccc12	75	/	1
